Shown is part of a subset that was picked to be rich in hits.
LmPK inh: blocks Leishmania mexicana pyruvate kinase activity; Q27686; purified LmPK, Kinase-Glo ATP luminescence, 1 h; Potency, µM (series often up to 57.5 µM), without a hit: top-dose activity change, negative = inhibition, actives largely listed as inhibitors; 290,000 tested, 0.37% active; note: potency is the fitted concentration of half-maximal effect; % is set by controls: 0 for no effect and ±100 for the full control effect
Target sequence (Q27686 whole entry, looked up): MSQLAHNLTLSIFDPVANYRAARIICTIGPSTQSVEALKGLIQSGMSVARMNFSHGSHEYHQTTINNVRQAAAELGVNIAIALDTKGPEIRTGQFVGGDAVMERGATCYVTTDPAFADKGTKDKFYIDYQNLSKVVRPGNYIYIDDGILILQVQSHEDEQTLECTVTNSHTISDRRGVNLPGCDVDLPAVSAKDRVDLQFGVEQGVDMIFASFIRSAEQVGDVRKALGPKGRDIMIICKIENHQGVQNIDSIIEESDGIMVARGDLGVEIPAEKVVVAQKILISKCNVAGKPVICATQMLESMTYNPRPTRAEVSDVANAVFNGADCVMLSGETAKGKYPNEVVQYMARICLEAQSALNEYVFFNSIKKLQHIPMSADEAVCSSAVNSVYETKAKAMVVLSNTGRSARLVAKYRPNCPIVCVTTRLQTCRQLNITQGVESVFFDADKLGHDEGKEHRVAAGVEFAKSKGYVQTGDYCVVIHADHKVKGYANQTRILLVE
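qHTS format; LmPK 0.1 nM; substrates PEP 0.5 mM and ADP 0.1 mM. One-hour room-temperature incubation, then coupled luciferase luminescence; 0.5 nM enzyme wells mark activation.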
Tb PYK inh: blocks Trypanosoma brucei pyruvate kinase; Q57TT1; TbPYK enzyme, Kinase-Glo Plus ATP luminescence, 45 min; Potency, µM (series often up to 76.8 µM), without a hit: at the top dose activity, negative = inhibition, actives largely listed as inhibitors; 410,000 tested, 0.12% active; AID 624173; note: potency is the fitted concentration of half-maximal effect; % is set by controls: 0 for no effect and ±100 for the full control effect; nearly all actives have a fitted effect of over 50% in size
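TbPYK + substrate in 50 mM TEA pH 7.2, 100 mM KCl, 10 mM MgCl2, 0.05% BSA, 0.01% Tween-20; cpd pinned; ADP 130 uM final; 45 min RT; Kinase-Glo Plus 10 min; luminescence endpoint.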
RE007 growth inh: less growth of the S. pombe RE007 Vpr strain. Potency, µM (top dose mostly 92.2 µM), inactives show top-dose activity change, negative = less growth, usual class: inhibitors. 360,000 tested, 0.21% active. S. pombe RE007 Vpr strain, BacTiter-Glo ATP luminescence, 24 h; active = well fitted falling curve with a large enough effect; inconclusive = small, poorly fitted or top-dose-only effect; inactive = no such curve, though single readings can be large or run the other way; note: potency is the fitted concentration of half-maximal effect; % is set by controls: 0 for no effect and ±100 for the full control effect; nearly all actives have a fitted effect of over 50% in size
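Fission yeast strain RE007, carrying one chromosomally integrated HIV-1 vpr copy, was seeded at OD 0.01 in PMG+AL medium with 23 nL pinned compound. After 24 h at 30 °C and 99% humidity, viability was read by BacTiter-Glo luminescence.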
CHX counter: counter-screen hit for Shiga toxin inhibitors, cycloheximide | max response, % | 300,000 tested, 12% active | cell reporter, cycloheximide protein synthesis inhibition counterscreen | AID 2314; in the data active = max response mostly above about 13%, no sharp cut-off; inactive = mostly below about 14%; note: read at 38.3 µM for the half of the compounds with a filed dose; 0% is about no effect
Shiga inhibitor: Shiga toxin inhibition; Vero cells, Shiga toxin protein synthesis inhibition reporter; 290,000 tested, 9.2% active; inhibition, % at 38.7 µM; AID 2315; in the data active = inhibition mostly above about 28%, no sharp cut-off; inactive = mostly below about 43%; note: 0% is about no effect
FBPA Giardia inh: Giardia lamblia aldolase inhibition. A8B2U2. Potency, µM (series often up to 59.6 µM), inactives show at the highest dose activity, negative = inhibition, most hits filed as inhibitors. purified Giardia FBPA. AID 2451. 290,000 tested, 0.71% active; note: potency is the fitted concentration of half-maximal effect; % is set by controls: 0 for no effect and ±100 for the full control effect; nearly all actives have a fitted effect of over 55% in size
Target sequence (A8B2U2 whole entry, looked up): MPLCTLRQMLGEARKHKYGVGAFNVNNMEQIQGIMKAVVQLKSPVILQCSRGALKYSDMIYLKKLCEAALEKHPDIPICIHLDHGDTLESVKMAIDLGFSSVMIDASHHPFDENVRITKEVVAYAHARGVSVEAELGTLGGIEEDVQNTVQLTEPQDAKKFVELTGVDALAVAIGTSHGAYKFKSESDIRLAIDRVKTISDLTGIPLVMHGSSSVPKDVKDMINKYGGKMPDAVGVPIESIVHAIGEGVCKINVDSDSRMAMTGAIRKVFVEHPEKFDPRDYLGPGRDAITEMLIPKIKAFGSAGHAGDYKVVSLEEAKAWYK
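Giardia FBPA (40 nM reagent) was preincubated 10 min at RT with compound (up to 57.5 uM final), then substrate plus GAPDH/TPI/NAD/arsenate coupling system with diaphorase/resazurin was added; resorufin fluorescence (525/598 nm) was read after 20 min.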
* marks the source's active call; other numbers are inactive results; i = inactive; ? = inconclusive; nt = no result shown; [ ] = another dose, or the depositor's remark. Unless noted, calls come from the whole dose curve; as a rule, active = well fitted curve in the direction sought with a large enough effect; inconclusive = small, poorly fitted or top-dose-only effect, or another doubt; inactive = no such curve, though single readings can be large; an effect the other way counts as inactive or inconclusive.

SMILES | LmPK inh | Tb PYK inh | RE007 growth inh | CHX counter | Shiga inhibitor | FBPA Giardia inh
CN1CCN(c2nc(-c3ccc(Cl)s3)cs2)CC1 | -5.8% | ? | -1.0% | 46.0* | 50.5* | -26.6%
Cc1ccc(C(=O)Nc2nc3ccccc3s2)s1 | -27.6% | 2.4% | -28.1% | 51.6* | 32.2 | -0.7%
CN(C)c1ccc(Nc2cc(Cl)ncn2)cc1 | 5.2% | -4.6% | 0.5% | 41.7* | nt | -6.2%
Cc1cc(C(F)(F)F)n2ncc(-c3cccc(Br)c3)c2n1 | -2.0% | 3.1% | 11.5% | 14.4 | -3.6 | 8.1%
COc1ccc(-c2cc(=O)c3cc(OCC(=O)OC(C)C)ccc3o2)cc1 | nt | 6.6% | nt | nt | nt | nt
Cc1ccc(/C=N/N2CCOCC2)s1 | -9.9% | -2.7% | -17.7% | 46.4* | 68.2* | -3.0%
CC1Oc2ccccc2C(=O)N(CC(=O)c2ccc3c(c2)OCCO3)C1=O (configuration not stated) | 8.9% | -5.7% | 6.5% | 30.4* | 71.9* | nt
O=Cc1cccc(OC(=O)/C=C/c2ccco2)c1 | 14.9% | 1.5% | ? | 51.7* | 80.4* | 1.4%
O=C(NCCc1ccccc1)C(=O)Nc1ccc2c(c1)OCCO2 | 8.1% | 4.1% | 2.6% | 27.4* | 74.0* | 4.3%
Cc1cccc(NC(=O)NCCCCc2ccccc2)c1 | -6.0% | 4.1% | 15.0% | 9.8 | 23.4* | -10.9%
COc1ccc(NS(=O)(=O)c2cnc(N)nc2)cc1Cl | nt | -12.0% | nt | nt | nt | nt
COC(=O)c1cc(-c2ccc(C)cc2)n[nH]1 | -3.6% | 5.6% | -28.1% | 48.1* | 81.7* | -0.9%
COc1ccc(-c2nc3cnc(N4CCNCC4)nc3n(Cc3cccs3)c2=O)cc1 | nt | nt | nt | nt | nt | -2.7%
Clc1ccccc1/C=N/N1CCN(Cc2ccccc2)CC1 | 5.2% | 5.3% | -11.7% | 4.4 | nt | ?
CC(=O)Nc1ccc(SCCN2CC[C@@H](C(C)(C)C)CCC2=O)cc1 | nt | -9.5% | -1.2% | nt | nt | nt
CC(NC(=O)CCSCCC(=O)NC(C)c1ccccc1)c1ccccc1 (configuration not stated) | 2.3% | -7.4% | nt | -2.6 | 2.3 | -1.1%
C[C@H]1Cc2c(-c3ccccc3)nc3c(c2CO1)CN(C(=O)c1ccco1)CC3 | -4.9%[11.5 µM] | nt | nt | nt | nt | 3.3%[12.9 µM]
Cc1cccc(NC(=O)c2ccc(Cl)c(S(=O)(=O)N3CCCC3)c2)n1 | -6.4% | -14.0% | -19.4% | 54.5* | 59.4* | nt
Cc1ccc(-c2noc(-c3ccccc3C(=O)N3CCCC3)n2)cc1 | 1.6% | -0.6% | 8.2% | 35.2* | 54.2* | 4.7%
CC(C)c1ccc(CNc2nnnn2C)cc1 | 1.1% | -0.3% | 20.2% | -0.9 | -7.2 | -0.7%
COc1ccc(CC(=O)Nc2ccc(-c3cn4ccc(C)cc4n3)cc2)cc1 | -5.5% | 4.0% | -13.5% | 15.6* | 15.8 | -0.1%
COc1ccc(CCC(=O)N2CCc3ccccc32)cc1 | 6.0% | 5.8% | 43.9% | 41.2* | 132.7* | 1.1%
COc1ccccc1C(=O)Nc1ccccc1OCc1cc(=O)n2ccccc2n1 | nt | -9.4% | nt | nt | nt | nt
Cc1sc(N)nc1-c1ccc2c(c1)OCCO2 | -0.1% | -2.0% | -2.0% | 17.5* | 52.6* | -23.0%
NC(=O)c1ccccc1OCc1nc2ccccc2s1 | -13.3% | -0.9% | 8.9% | 33.6* | 97.3* | nt
SMILES | LmPK inh | Tb PYK inh | RE007 growth inh | CHX counter | Shiga inhibitor | FBPA Giardia inh
COc1ccc(-n2nc(C(=O)NCC(=O)N3CCCCCC3)c3ccccc3c2=O)cc1 | -1.1% | -0.7% | -1.5% | 16.0* | 41.0 | 3.2%
Cc1cn2c(=O)c(S(=O)(=O)NCc3ccc(F)cc3)c(C)nc2s1 | nt | 1.9% | nt | nt | nt | nt
Cc1ccc(Cl)cc1NC(=O)c1cc2c(=O)n3cccc(C)c3nc2n1C | nt | -3.6% | nt | nt | nt | nt
O=C(c1cc(-c2ccccc2)n[nH]1)N1CCN(S(=O)(=O)c2ccccc2)CC1 | -6.4% | -3.6% | -1.9% | -2.4 | 14.4 | -6.0%
O=C(/C(C=Nc1cccc(C(F)(F)F)c1)=C(/O)c1ccco1)C(F)(F)F | 2.8% | -6.3% | -11.3% | 92.9* | 126.5* | -0.9%
COC(=O)c1ccc(N2CCN(C)CC2)c(NC(=O)COc2ccccc2)c1 | -1.5% | 1.2% | 7.4% | -2.3 | -7.6 | -0.9%
CN(C)S(=O)(=O)c1cc(NC(=O)CN2CCc3ccccc32)ccc1Cl | 13.4% | -6.6% | 2.6% | 29.9* | 28.0 | -29.1%
C=CCNc1nc(-c2cc3ccccc3o2)cs1 | -15.6% | -5.7% | -25.7% | 40.0* | 36.4 | -1.1%
C/C(=N/NC(=O)c1cccs1)c1ccc(N2CCOCC2)cc1 | -6.0% | 3.5% | -5.7% | 51.3* | 70.0* | -0.1%
Nc1nnnn1/N=C/c1ccc(Br)cc1 | 1.5% | -4.2% | -18.0% | 9.9 | 26.2 | 5.7%
CCC(C)c1ccc(NC(=O)Nc2cnccn2)cc1 (configuration not stated) | -3.5% | -1.8% | 0.9% | 74.4* | 86.9* | -16.8%
COc1ccc(CN2CCn3nc(C(=O)NC(C)C)cc3C2=O)cc1 | -3.1% | 0.8% | 6.6% | 1.2 | -12.9 | 2.4%
Fc1ccc(NCc2n[nH]c(=S)n2Cc2ccccc2)cc1 | ? | 7.08µM* | 11.0% | -2.7 | -8.8 | 2.0%
Cc1ccc(NC(=O)CSc2nc(-c3ccco3)nc3cc(=O)[nH]n23)cc1 | nt | 0.1% | nt | nt | nt | nt
COCC(C)Nc1ncnc2c1cnn2-c1ccc(C)c(C)c1 (configuration not stated) | nt | 0.5% | nt | nt | nt | nt
Cn1c(SCc2ccccc2)nnc1-c1cnccn1 | -1.3% | 0.0% | 3.1% | 37.0* | 97.4* | 5.5%
CC(=O)Nc1ccccc1C(=O)OCC(=O)c1ccc2c(c1)OCCO2 | 1.1% | 1.5% | -6.3% | 32.0* | 97.7* | 1.2%
Clc1ccc(N=C2SCCS2)cc1 | 2.9% | 0.3% | -10.7% | 46.1* | 76.0* | 8.6%
Cc1ccccc1Nc1nc(N)nc(CSc2nc3ccccc3c(=O)n2C)n1 | 1.5% | -6.4% | 11.7% | -1.0 | -12.1 | 2.8%
COc1cccc(OCc2nc3ccccc3[nH]2)c1 | -12.2% | -2.3% | 0.2% | 35.5* | 93.4* | -3.3%
CCOC(=O)c1ccc(Oc2ccc(C(F)(F)F)cn2)cc1 | 4.5% | 7.2% | -4.9% | 29.0* | 61.4 | -4.3%
COc1ccc(NC(=O)N2CCC(C(=O)c3ccc4c(c3)OCCO4)CC2)cc1 | -9.7% | 1.7% | 5.7% | 20.8* | 25.0 | 16.2%
Cc1csc(NC(=O)C2CCCCC2C(=O)O)n1 (configuration not stated) | 6.7% | -4.0% | 9.1% | -1.2 | -16.7 | 2.4%
COC(=O)c1c(-c2ccc(Cl)cc2)noc1N1CCN(c2cc(C)ccc2C)CC1 | nt | -0.5% | nt | nt | nt | nt
Cc1cc(C)c(C#N)c(SCc2nc3ccccc3[nH]2)n1 | 1.5% | -6.6% | -22.6% | 35.6* | 93.9* | -14.8%
O=C(N/N=C/c1cccnc1)c1ccccc1 | 2.4% | -0.4% | 16.1% | 25.4* | 58.6* | 10.8%
